The text below walks through data of ChEMBL document CHEMBL4888484, “Replenishing the malaria drug discovery pipeline: Screening and hit evaluation of the MMV Hit Generation Library 1 (HGL1) against asexual blood stage Plasmodium falciparum ,using a nano luciferase reporter read-out” (2022).

Structures are written as SMILES. In all, about 150,000 compounds went through this assay and about 540 (0.36%) showed an effect of 50% or more. The sample holds strong results, similar compounds and a random draw of the others, so the mix is not that of the screen.

The assay deals with Plasmodium falciparum. As to the kind of experiment: Primary screen in NF54 nanoGlo assay, in single point, at 2uM, 72h; a lower Z score goes with more inhibition. The format is functional, Erythrocyte. To be noted: timepoint 72 hour.
The % Inhibition is the change of the read-out against control, counted positive when it falls. Turning to `c1ccc2c(c1)CCCC2N1CCCC(Cn2cncn2)C1` (centres undefined), the “% Inhibition” value amounted to -9% and the Z score is recorded as 1.31.
Regarding `Cc1n[nH]c(=O)c2c1cnn2-c1ccccc1`, the “% Inhibition” value came to 21% and the Z score was -2.61.
On to `COc1ccccc1Nc1c2c(nc3ccc(NC(=O)c4ccc5c(c4)OCO5)cc13)CCCC2`, for which the “% Inhibition” value is 2% and the Z score worked out at -0.26.
`CCN(C(=O)c1ccccc1Cc1ccc(C)cc1)C1CCOCC1`: the “% Inhibition” value was -13% and the Z score stood at 1.36.
For the compound `CC[C@H](C)N1CC(=O)N(c2ccns2)C1=O`, the “% Inhibition” value is -14% and the Z score is recorded as 2.59.
For `O=C(O)c1cccc(-c2noc(C3CC3)n2)c1`, the “% Inhibition” value was 11% and the Z score is -1.45.
As for `COc1cccc(-c2nn(-c3nc(-c4ccccc4)cc(C(F)(F)F)n3)c(-c3cccc(OC)c3)c2Cl)c1`, the “% Inhibition” value is 38% and the Z score is listed as -3.81.
Turning to `Cc1nn(-c2nc3ccccc3[nH]2)c2c1[C@@H](c1c(C)sc3ccccc13)CC(=O)N2`, the “% Inhibition” value was 4% and the Z score stood at -0.46.
On the same counts, the results for `Cc1cc(NC(=O)c2ccccc2C(=O)c2ccc(Cl)cc2)ccc1N1CCCC1=O` are -10% and 1.56.
On to `C=C1C(C)C2C(Cc3c[nH]c4ccccc34)NC(=O)C23C(=O)CC(O)C(O)CC(C)C/C=C/C3C1O` (centres undefined), for which the “% Inhibition” value turned out to be 67% and the Z score was -7.59.
On to `CC1=C(c2ccc(Cl)cc2)S(=O)(=O)N=C1N1CCC(C(=O)NCCN(C)C)CC1`, for which the “% Inhibition” value is -18% and the Z score is 1.96.
On the same counts, the results for `CCC(=O)Nc1cc(NC(=O)N(CC)CC2CCOCC2)ccc1OC` are -8% and 1.44.
Turning to `c1ccc(-c2noc(C3CCN(c4ccc5nncn5n4)CC3)n2)nc1`, the “% Inhibition” value is reported as -18% and the Z score is reported as 2.08.
For `CN(C(=O)CC1(C(=O)O)CCC1)[C@H]1CCOc2ccc(Br)cc21`, the “% Inhibition” value is recorded as 1% and the Z score was -0.26.
`O=C(c1cccc2cc[nH]c12)N1C[C@@H]2[C@H](C1)[C@H]1CC[C@@H]2O1`: the “% Inhibition” value is reported as 18% and the Z score was -1.92.
As for `CCC1=C(c2ccc(C)cc2)S(=O)(=O)N=C1N1CCC(C(=O)NC2CCC(C)CC2)CC1` (centres undefined), the “% Inhibition” value is -12% and the Z score was 1.49.
With `CC(C(=O)Nc1nccs1)N1CCCC(c2ccn[nH]2)C1` (centres undefined), the “% Inhibition” value is on record as 50% and the Z score was -9.08.
Turning to `Cc1ccc(Cc2nnc(NC(=O)Cc3ccccc3Cl)o2)c(C)c1`, the “% Inhibition” value is on record as -13% and the Z score is 1.44.
For `O=C1C[C@]2(CC2(c2ccccc2)c2ccccc2)C(=O)N1c1cccc(Br)c1`, the “% Inhibition” value is recorded as 19% and the Z score stood at -3.6.
Consider `Cc1cc(C)nc(NC[C@H](O)COc2ccc(F)cc2)n1`, for which the “% Inhibition” value was found to be 5% and the Z score was -0.6.
With `CC(C)(C)CN(CC(=O)O)C(=O)Cc1ccccc1F`, the “% Inhibition” value is -9% and the Z score came out at 1.82.
In the case of `COc1ccccc1-c1cn[nH]c1-c1ccc(OCc2cc(C)ccc2C)cc1O`, the “% Inhibition” value was determined as 0% and the Z score is 0.
Take `OC1(c2csc(CN3CCOCC3)n2)CCN(Cc2ccccn2)CC1`: the “% Inhibition” value stood at -9% and the Z score is recorded as 1.39.
As to `CC(=O)c1cc(-c2cc(O)cc(CC[C@H]3CCCCN3)c2)ccc1O`, the “% Inhibition” value was found to be 78% and the Z score is given as -7.86.
On to `O=C(c1cnn(Cc2ccccc2)c1)N1CCC[C@@H]1CO`, for which the “% Inhibition” value was 5% and the Z score worked out at -0.66.
Regarding `O=C(Nc1cccc2cccnc12)c1ccccn1`, the “% Inhibition” value is on record as 79% and the Z score is listed as -8.04.
Consider `CCOc1ccc(Nc2c3ccccc3nc3ccccc23)cc1`, for which the “% Inhibition” value was 81% and the Z score is recorded as -10.53.
